From PubChem BioAssay
Active and inactive are the calls of the source.

Legend:
[1] = small molecules captured by biotinylated probe aFSTL3 – biochemical, small-molecule microarray, fluorescence 635/667, stem cell growth factor project, primary screen (AID 1064); conditions: higher = more signal;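 further: measures binding of the biotinylated anti-FSTL3 antibody to printed compounds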
[2] = binders from COS7 lysate, DM2A8 probe, primary screen, torsin A project, cell lysate, small-molecule microarray, fluorescence 635/667 (AID 1065); conditions: higher = more signal, COS7 lysate expressing mutant human TOR1A
[3] = small molecules captured by biotinylated probe aFGF2 – biochemical, small-molecule microarray, fluorescence 635/667, stem cell growth factor project, primary screen (AID 1067); conditions: higher = more signal;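 further: measures binding of biotinylated aFGF2 protein to printed compounds on slides; z-score merges feature fluorescence and signal-to-noise across triplicate slides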
[4] = small molecules captured by biotinylated probe aFGF10 – biochemical, small-molecule microarray, fluorescence 635/667, stem cell growth factor project, primary screen (AID 1071); conditions: higher = more signal;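 further: score merges 667 nm spot intensity and signal to noise from triplicate slides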
[5] = biological target: Neurogenic locus notch homolog protein 2 (Homo sapiens) (UniProt Q04721); assay: small molecules binding Notch2 protein – biochemical, small-molecule microarray, 635 nm fluorescence, stem cell growth factors, primary screen (AID 1073); conditions: higher = more signal
[6] = biological target: Pro-neuregulin-1, membrane-bound isoform (Homo sapiens) (UniProt Q02297); assay: small molecules binding neuregulin-1 protein – biochemical, small-molecule microarray, fluorescence 635/667, psychiatric disease protein project, primary screen (AID 1075); conditions: NRG1 binding, 635 nm fluorescence, higher = more signal;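 further: score combines 667 nm spot fluorescence with signal to noise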
[7] = tested on: Neuregulin-1 EGF-like domain; assay: small molecules binding NRG1 EGF domain – biochemical, small-molecule microarray, 635 nm fluorescence, primary screen (AID 1081); conditions: higher = more signal;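 further: binding of the protein to compounds printed on small-molecule microarray slides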
[8] = FRG1 expression reporter modulators in myotubes – cell-based, C2C12 myotubes, firefly/Renilla luciferase, luminescence, FRG1 inhibition for FSHD, primary screen (AID 1084); conditions: FRG1 promoter luciferase, higher = more signal, called active from +8 up or from −8 down
[9] = small molecules captured by biotinylated probe aFST – biochemical, small-molecule microarray, fluorescence 635/667, stem cell growth factor project, primary screen (AID 1086); conditions: higher = more signal;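 further: score merges 667 nm fluorescence with signal-to-noise of each printed compound spot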
[10] = binders of probe aHhip on microarray, primary screen, stem cell growth factor project, biochemical, small-molecule microarray, fluorescence 635/667 (AID 1087); conditions: higher = more signal;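 further: score merges spot fluorescence at 667nm with spot signal to noise ratio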
[11] = tested on: PRMT1 (protein arginine N-methyltransferase 1); assay: small molecules binding arginine methyltransferase PRMT1 – biochemical, small-molecule microarray, 635 nm fluorescence, primary screen (AID 1088); conditions: higher = more signal;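 further: binding of Prmt1 protein to compounds spotted on small-molecule microarray slides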
[12] = growth effects on S. cerevisiae YJM789 – YJM789 clinical isolate, OD600, 24 h, basal, primary screen (AID 1089); conditions: higher = more signal, called active from +8 up or from −8 down;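 further: growth of clinical yeast isolate S. cerevisiae YJM 789 seeded 1000 cells per well; test concentration not given here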
[13] = S. pombe growth modifiers, basal conditions – strain 972, OD600, 24 h, no modulator, primary screen (AID 1090);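 further: basal condition with compound alone and no growth modifier present; test concentration not given here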; conditions: S. pombe 972 growth, higher = more signal, called active from +8 up or from −8 down
[14] = budding yeast growth modifiers under rapamycin – strain BY4716, OD600, 96 h, primary screen (AID 1091); further: test concentration not given here; conditions: S. cerevisiae BY4716 + rapamycin, higher = more signal, called active from +8 up or from −8 down
[15] = biological target: Torsin-1A-interacting protein 2 (Homo sapiens) (UniProt Q8NFQ8); assay: small molecules binding lysate-expressed LULL1 – cell lysate, human LULL1 lysate, 635/667 nm fluorescence, primary screen (AID 1092); conditions: small-molecule microarray, hLULL1 lysate binding, 635 nm fluorescence; higher = more signal;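 further: probe is lysate of COS7 cells overexpressing human LULL1; score merges per-feature 667 nm fluorescence with signal-to-noise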
[16] = optical density change of DRC41 E. coli – strain DRC41, OD650, 24 h, E. coli filamentation project, primary screen (AID 1093);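 further: MC1000 strain lacking acrAB efflux and sulA so SOS filamentation is blocked; test concentration not given here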; conditions: E. coli DRC41 growth, higher = more signal, called active from +8 up or from −8 down
[17] = probe aLefty2 binding to arrayed compounds – biochemical, biotinylated probe, 635/667 nm fluorescence, primary screen (AID 1094); conditions: small-molecule microarray, higher = more signal;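 further: score merges spot fluorescence near 667 nm with spot signal-to-noise ratio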
[18] = tested on: Noggin (protein binding on small-molecule microarray); assay: small molecules binding Noggin protein – biochemical, 635/667 nm fluorescence, primary screen (AID 1095); conditions: 635 nm fluorescence, higher = more signal;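 further: score merges 667 nm feature fluorescence with signal to noise over triplicate slides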
[19] = biological target: Neurogenic locus notch homolog protein 3 (Homo sapiens) (UniProt Q9UM47); assay: small molecules binding NOTCH3 protein – biochemical, 635/667 nm fluorescence, primary screen (AID 1096); conditions: small-molecule microarray, 635 nm fluorescence, higher = more signal
[20] = probe aEGFR binding to arrayed compounds – biochemical, biotinylated probe, 635/667 nm fluorescence, primary screen (AID 1097); conditions: small-molecule microarray, higher = more signal;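 further: probe is a biotinylated anti-EGFR antibody binding compounds printed on slides; score combines fluorescence near 667 nm and signal to noise of each spot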

Sequence of Pro-neuregulin-1, membrane-bound isoform (Homo sapiens) (Q02297 whole entry, looked up, the tested form may be a part, canonical isoform): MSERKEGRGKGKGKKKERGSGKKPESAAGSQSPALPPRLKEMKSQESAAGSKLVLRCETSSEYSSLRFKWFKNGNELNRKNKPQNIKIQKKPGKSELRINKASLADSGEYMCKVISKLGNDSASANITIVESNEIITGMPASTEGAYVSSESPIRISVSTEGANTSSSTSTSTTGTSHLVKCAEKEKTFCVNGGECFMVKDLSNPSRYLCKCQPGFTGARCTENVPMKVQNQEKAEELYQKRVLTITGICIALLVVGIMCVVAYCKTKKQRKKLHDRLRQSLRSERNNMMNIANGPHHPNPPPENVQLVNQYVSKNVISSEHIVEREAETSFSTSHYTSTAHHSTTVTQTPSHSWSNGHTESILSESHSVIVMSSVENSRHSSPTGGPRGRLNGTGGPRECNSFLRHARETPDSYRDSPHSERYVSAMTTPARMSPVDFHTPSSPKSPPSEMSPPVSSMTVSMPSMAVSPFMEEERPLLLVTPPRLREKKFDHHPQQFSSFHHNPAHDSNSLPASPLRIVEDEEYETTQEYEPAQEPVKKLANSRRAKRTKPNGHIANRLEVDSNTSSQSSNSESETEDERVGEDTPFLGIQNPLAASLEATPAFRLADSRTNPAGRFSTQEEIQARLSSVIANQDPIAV
Sequence of Torsin-1A-interacting protein 2 (Homo sapiens) (Q8NFQ8 whole entry, looked up): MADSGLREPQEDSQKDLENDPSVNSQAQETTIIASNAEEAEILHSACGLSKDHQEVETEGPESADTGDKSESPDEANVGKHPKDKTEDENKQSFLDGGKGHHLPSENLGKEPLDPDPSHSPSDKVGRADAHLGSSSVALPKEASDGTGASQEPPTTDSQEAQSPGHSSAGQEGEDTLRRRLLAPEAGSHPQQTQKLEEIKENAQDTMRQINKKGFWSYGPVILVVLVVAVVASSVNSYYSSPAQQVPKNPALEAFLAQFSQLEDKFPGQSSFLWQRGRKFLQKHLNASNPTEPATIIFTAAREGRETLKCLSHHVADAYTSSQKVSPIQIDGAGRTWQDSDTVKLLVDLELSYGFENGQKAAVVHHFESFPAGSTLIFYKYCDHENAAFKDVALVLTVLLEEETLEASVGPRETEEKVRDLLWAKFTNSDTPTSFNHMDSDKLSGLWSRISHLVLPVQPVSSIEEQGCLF
Sequence of Neurogenic locus notch homolog protein 3 (Homo sapiens) (Q9UM47 whole entry, looked up): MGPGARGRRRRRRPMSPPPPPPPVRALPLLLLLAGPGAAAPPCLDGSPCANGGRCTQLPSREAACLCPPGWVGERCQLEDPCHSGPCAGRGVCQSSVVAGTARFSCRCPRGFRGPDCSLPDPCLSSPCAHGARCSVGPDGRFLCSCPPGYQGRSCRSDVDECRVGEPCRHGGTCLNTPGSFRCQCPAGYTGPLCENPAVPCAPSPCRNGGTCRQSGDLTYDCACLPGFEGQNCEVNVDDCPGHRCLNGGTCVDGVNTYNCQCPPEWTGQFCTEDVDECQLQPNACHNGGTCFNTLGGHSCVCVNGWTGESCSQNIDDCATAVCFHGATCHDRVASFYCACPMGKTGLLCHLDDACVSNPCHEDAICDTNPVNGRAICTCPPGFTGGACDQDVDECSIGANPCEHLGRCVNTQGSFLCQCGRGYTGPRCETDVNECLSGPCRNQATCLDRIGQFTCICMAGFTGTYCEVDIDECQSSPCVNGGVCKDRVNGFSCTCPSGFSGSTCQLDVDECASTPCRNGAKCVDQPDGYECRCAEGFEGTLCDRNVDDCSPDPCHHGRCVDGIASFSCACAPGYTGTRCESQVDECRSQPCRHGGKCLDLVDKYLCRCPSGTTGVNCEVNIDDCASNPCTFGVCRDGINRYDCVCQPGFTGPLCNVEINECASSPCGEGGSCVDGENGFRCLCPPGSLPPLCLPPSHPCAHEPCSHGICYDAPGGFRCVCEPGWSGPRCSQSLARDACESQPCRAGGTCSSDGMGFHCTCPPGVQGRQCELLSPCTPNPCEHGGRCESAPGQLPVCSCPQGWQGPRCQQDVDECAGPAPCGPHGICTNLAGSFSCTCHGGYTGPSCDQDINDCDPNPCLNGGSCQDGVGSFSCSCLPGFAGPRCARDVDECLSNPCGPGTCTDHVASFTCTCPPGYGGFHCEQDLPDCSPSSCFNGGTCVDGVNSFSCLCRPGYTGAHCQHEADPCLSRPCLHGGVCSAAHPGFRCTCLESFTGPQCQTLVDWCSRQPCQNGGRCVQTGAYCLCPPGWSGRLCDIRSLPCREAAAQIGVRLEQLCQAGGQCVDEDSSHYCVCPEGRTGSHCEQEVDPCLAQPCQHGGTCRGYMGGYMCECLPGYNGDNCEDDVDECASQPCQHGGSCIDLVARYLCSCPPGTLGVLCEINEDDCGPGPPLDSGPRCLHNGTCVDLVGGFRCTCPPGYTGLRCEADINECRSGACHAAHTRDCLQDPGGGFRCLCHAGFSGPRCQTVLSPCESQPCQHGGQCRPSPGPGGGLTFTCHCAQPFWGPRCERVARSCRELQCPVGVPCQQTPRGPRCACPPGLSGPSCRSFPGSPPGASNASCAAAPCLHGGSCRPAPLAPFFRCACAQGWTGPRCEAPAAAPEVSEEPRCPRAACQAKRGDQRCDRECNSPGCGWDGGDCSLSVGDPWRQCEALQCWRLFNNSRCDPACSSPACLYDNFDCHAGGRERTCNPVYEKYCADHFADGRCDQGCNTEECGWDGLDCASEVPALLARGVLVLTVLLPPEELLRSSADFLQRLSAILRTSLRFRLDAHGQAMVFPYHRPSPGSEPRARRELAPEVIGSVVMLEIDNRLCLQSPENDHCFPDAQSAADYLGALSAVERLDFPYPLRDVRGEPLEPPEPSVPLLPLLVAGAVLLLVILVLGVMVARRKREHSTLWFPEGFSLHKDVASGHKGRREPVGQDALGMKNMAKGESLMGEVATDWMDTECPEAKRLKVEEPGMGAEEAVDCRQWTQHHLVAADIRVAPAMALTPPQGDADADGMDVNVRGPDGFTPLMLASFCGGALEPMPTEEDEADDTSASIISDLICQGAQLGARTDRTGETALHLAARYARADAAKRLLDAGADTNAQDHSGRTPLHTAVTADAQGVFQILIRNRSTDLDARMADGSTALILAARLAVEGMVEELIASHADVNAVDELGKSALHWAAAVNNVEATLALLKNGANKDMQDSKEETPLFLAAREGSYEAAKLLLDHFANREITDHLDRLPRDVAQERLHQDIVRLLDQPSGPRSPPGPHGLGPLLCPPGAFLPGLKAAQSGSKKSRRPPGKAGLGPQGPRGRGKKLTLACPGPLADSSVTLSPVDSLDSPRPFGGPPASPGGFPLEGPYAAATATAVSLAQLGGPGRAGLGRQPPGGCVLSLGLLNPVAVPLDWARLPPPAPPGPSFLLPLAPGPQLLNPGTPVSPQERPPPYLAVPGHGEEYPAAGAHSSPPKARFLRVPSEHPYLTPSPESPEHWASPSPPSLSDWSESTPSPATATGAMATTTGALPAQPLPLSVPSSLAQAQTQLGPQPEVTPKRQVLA

Compound | composite z-score [1] | composite z-score [2] | composite z-score [3] | composite z-score [4] | composite z-score [5] | composite z-score [6] | composite z-score [7] | z-score [8] | composite z-score [9] | composite z-score [10] | composite z-score [11] | z-score [12] | z-score [13] | z-score [14] | composite z-score [15] | z-score [16] | composite z-score [17] | composite z-score [18] | composite z-score [19] | composite z-score [20]
COCC1C2CC[C@H]3C(OCc4ccc(F)cc4C(F)(F)F)OC[C@]4(C)[C@H]3C2=C(CN4C(=O)OC(C)(C)C)[C@H](C)C1COC (stereo not given in full) | 0.409 | 0.0838 | 0.0807 | 0.224 | 1.58 | 2.05 | 0.782 | -0.255 (inactive) | 0.945 | -0.0672 | 0.61 | -0.886 (inactive) | 1.04 (inactive) | -0.2 (inactive) | 3.48 | -1.02 (inactive) | 0.522 | -0.761 | 0.96 | 0.0598
C=C(COC)C(=O)CC[C@H](OC(=O)c1cccnc1)c1ccccc1OCCO | -0.0665 | 0.903 | -0.0004 | 0.675 | 0.928 | 0.599 | 1.24 | 0.445 (inactive) | 0.437 | -0.236 | 1.56 | -2.31 (inactive) | -1.57 (inactive) | -0.278 (inactive) | 1.47 | 0.473 (inactive) | 0.157 | 1.15 | 1.15 | -0.0406
C=CCOC(=O)[C@H]1[C@@H]2C(=O)O[C@@H](c3ccccc3)[C@@H](c3ccccc3)N2[C@@H](c2ccc(OCCOC(=O)[C@H]3C[C@H]4C(=O)N[C@@H](CCCC[N+](C)(C)C)C(=O)N4[C@H]3c3ccc(O)cc3)cc2)[C@]12C(=O)Nc1ccccc12 | 0.104 | 0.154 | -0.1 | 0.276 | 0.193 | 0.06 | 1.09 | 0.131 (inactive) | 0.357 | -0.608 | -0.146 | -0.193 (inactive) | -2.55 (inactive) | -1.05 (inactive) | 1.68 | -0.405 (inactive) | 0.126 | 1.08 | 0.321 | -0.194
CC(C)C(=C=CC[C@H](O)c1ccccc1OCCO)CCO | 0.0409 | -0.0204 | -0.152 | 0.161 | -0.679 | 0.319 | 0.614 | 0.129 (inactive) | -0.0031 | -0.0994 | 1.35 | -0.655 (inactive) | -0.39 (inactive) | -0.236 (inactive) | 2.48 | -0.105 (inactive) | 0.0349 | -0.143 | -0.131 | -0.0915
CCCC[C@@H]1C[C@H]1[C@@H](NC(=O)c1ccco1)c1ccccc1 | 1.29 | -0.52 | -0.171 | -0.511 | -2.22 | -0.44 | -0.454 | -0.192 (inactive) | -0.945 | -0.0275 | -0.206 | -0.867 (inactive) | -15.3 (active) | -0.0654 (inactive) | -0.832 | -1.61 (inactive) | -0.121 | -1.77 | -0.716 | -0.25
CCCC[C@@H]1C[C@H]1[C@@H](NC(=O)c1ccccc1)c1ccc(-c2ccccc2)cc1 | -0.138 | 0.535 | 0.0805 | -0.0214 | 0.294 | 0.23 | 0.341 | -1.76 (inactive) | 0.442 | -0.21 | 0.409 | -2.02 (inactive) | 0.256 (inactive) | 2.7 (inactive) | 2.3 | -0.947 (inactive) | -0.12 | 0.364 | 0.496 | -0.117
NC(=O)[C@@]1(CCS(=O)(=O)c2ccccc2)N=C(c2ccc(OCCCO)cc2)O[C@H]1c1ccccc1 | 0.287 | 1.54 | 0.103 | 0.58 | 0.251 | 0.0342 | 1.3 | -1.19 (inactive) | 0.893 | -0.0645 | 1.54 | -0.0366 (inactive) | -1.58 (inactive) | -0.918 (inactive) | 3.6 | 0.515 (inactive) | -0.046 | -0.316 | 0.667 | -0.0703
C=C(C(=O)CC[C@@H](OC(C)=O)c1ccc(OCCO)cc1)C(C)C | 0.0823 | 0.366 | -0.0676 | 0.853 | 0.146 | 0.845 | 1.19 | 2.4 (inactive) | -0.193 | -0.287 | 0.387 | -1.33 (inactive) | -1.38 (inactive) | -0.423 (inactive) | 1.45 | 0.278 (inactive) | -0.114 | -0.053 | -0.054 | 0.0073
COc1ccc([Si](C)(C)[C@H]2[C@H](CCO)O[C@@]3(C(=O)N(Cc4cccc(N5C(=O)c6cccc7cccc5c67)c4)c4ccccc43)[C@@H]2C)cc1 | 0.0761 | -0.364 | 0.0253 | 0.404 | -0.136 | 0.795 | 1 | -1.43 (inactive) | -0.26 | -0.212 | 1.16 | 2.05 (inactive) | 1.23 (inactive) | 36.9 (active) | 2.1 | 0.879 (inactive) | -0.205 | 0.492 | 0.344 | -0.225
CN(C)CCCC[C@@H]1NC(=O)[C@@H]2C[C@H](C(=O)NCc3ccc(F)cc3)[C@H](c3cccc(OCCO)c3)N2C1=O | -0.173 | -0.114 | -0.0707 | 0.738 | -0.252 | 0.617 | 1.02 | 1.36 (inactive) | 0.202 | -0.41 | 1.55 | -0.65 (inactive) | -1.41 (inactive) | -0.663 (inactive) | 2.96 | -0.0129 (inactive) | 0.823 | 1.97 | 1.11 | -0.0953
C#C[C@H](O[Si](C#CCCCCCC)(C(C)C)C(C)C)c1ccccc1 | -0.441 | -0.0593 | -0.0994 | 0.323 | -0.55 | -0.204 | 0.0885 | 0.0077 (inactive) | -0.748 | -0.217 | 0.631 | 0.0821 (inactive) | 0.384 (inactive) | -0.653 (inactive) | 0.432 | 0.411 (inactive) | -0.114 | 0.186 | 0.13 | -0.171
O=C(CS)NCCCCCNC(=O)[C@H]1C[C@H]2C(=O)N[C@@H](Cc3ccccc3)C(=O)N2[C@H]1c1cccc(OCCO)c1 | 0.0238 | 1.31 | -0.0195 | 1.16 | 0.617 | 0.244 | 1.33 | -0.676 (inactive) | 0.551 | -0.156 | 1.52 | -3.02 (inactive) | -0.991 (inactive) | -0.276 (inactive) | 2.55 | 1.94 (inactive) | 0.0669 | 1.44 | 1.09 | 0.12
CCN(CC)c1ccc(N2CC=CC34O[C@@H]5/C=C\CCCOC(=O)C5[C@H]3C(=O)N(CCCO)[C@@H]4C2=O)cc1 (stereo not given in full) | 0.485 | -0.701 | -0.113 | -0.883 | -0.991 | 1.45 | 0.657 | 2.31 (inactive) | -1.19 | -0.137 | 1.42 | -1.14 (inactive) | -0.249 (inactive) | -0.511 (inactive) | 3.65 | -0.204 (inactive) | -0.158 | -1.03 | -0.21 | -0.287
